A number with no mark means an inactive call. Results filed as inconclusive are left out. Calls of active or inactive are those of the source. Calls come from the whole dose curve; as a rule, active = well fitted curve in the direction sought with a large enough effect in the repeat runs; inconclusive = weak or mixed curves; inactive = no such curve, though single readings can be large; an effect the other way counts as inactive or inconclusive.

Test [1] is described as follows: qHTS RealTime-Glo MT Cell Viability Assay in HepG2 cells - 40 hour (AID 1224870). Note: nearly all actives have a fitted effect of over 50% in size. The essentials: (§1)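 HepG2 cells (600/well) mixed with RealTime-Glo MT reagent, settled 5 h at 37 C/5% CO2 before compound addition. Nonlytic NanoLuc luminescence from viable-cell prosubstrate reduction read repeatedly during 40 h treatment at 37 C.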
For orientation: qHTS replaces the single test concentration by a dilution series.

Test [2] in a line: A CellTox Green Cytotoxicity Assay to monitor cytotoxicity in HEK293 cells - 40 hour (AID 1224871). Note: nearly all actives have a fitted effect of over 45% in size. The essentials:
(§2)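 Tox21 screen in HEK293: membrane-impermeant cyanine dye fluoresces on binding dead-cell DNA; compound pinned 5 h post-seeding, plates held at 37 C, signal read repeatedly through 40 h.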

Test [3] can be described thus: qHTS RealTime-Glo MT Cell Viability Assay in HepG2 cells - 8 hour (AID 1224873). Note: nearly all actives have a fitted effect of over 55% in size. The essentials: as §1
Test [4] is described as follows: A CellTox Green Cytotoxicity Assay to monitor cytotoxicity in HEK293 cells - 24 hour (AID 1224875). Note: series mostly up to about 77 µM; nearly all actives have a fitted effect of over 45% in size. The method in brief: as §2
The nature of test [5]: A CellTox Green Cytotoxicity Assay to monitor cytotoxicity in HepG2 cells - 16 hour (AID 1224876). Note: nearly all actives have a fitted effect of over 45% in size. The essentials: (§3)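 Measurements at 0, 8, 16, 24, 32 and 40 h of treatment captured CellTox Green fluorescence in HepG2 cells that had been co-plated with reagent and preincubated 5 h at 37 C/5% CO2.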
Test [6] is described as follows: qHTS RealTime-Glo MT Cell Viability Assay in HepG2 cells - 32 hour (AID 1224877). Note: nearly all actives have a fitted effect of over 55% in size. The method in brief: (§4)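 HepG2 suspension premixed with RealTime-Glo reagents is plated at 600 cells per well and left 5 h at 37 C/5% CO2. Compounds in DMSO then go in, and bioluminescence reflecting viable cell number is recorded over 40 h.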
A short description of test [7]: A CellTox Green Cytotoxicity Assay to monitor cytotoxicity in HepG2 cells - 40 hour (AID 1224879). Note: nearly all actives have a fitted effect of over 40% in size. The essentials:
as §3

Test [8] in a line: qHTS RealTime-Glo MT Cell Viability Assay in HEK293 cells - 0 hour (AID 1224880). Note: nearly all actives have a fitted effect of over 45% in size. Note: potency is the fitted concentration of half-maximal effect. The essentials: (§5)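 HEK293 + NanoLuc + prosubstrate, 600 cells/well; 5 h, 37 C/5% CO2; compound 23 nL in DMSO by pintool; 37 C; luminescence read at 0, 8, 16, 24, 32 and 40 h time points.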
A short description of test [9]: A CellTox Green Cytotoxicity Assay to monitor cytotoxicity in HEK293 cells - 32 hour (AID 1224881). Note: nearly all actives have a fitted effect of over 40% in size. The method in brief:
as §2

A short description of test [10]: A CellTox Green Cytotoxicity Assay to monitor cytotoxicity in HepG2 cells - 0 hour (AID 1224882). Note: nearly all actives have a fitted effect of over 35% in size. The method in brief:
as §3

Test [11] in a line: A CellTox Green Cytotoxicity Assay to monitor cytotoxicity in HepG2 cells - 32 hour (AID 1224883). Note: nearly all actives have a fitted effect of over 50% in size. The essentials: as §3
Test [12] can be described thus: qHTS RealTime-Glo MT Cell Viability Assay in HepG2 cells - 16 hour (AID 1224885). Note: nearly all actives have a fitted effect of over 50% in size. The method in brief:
as §4

Test [13] in a line: qHTS RealTime-Glo MT Cell Viability Assay in HEK293 cells - 8 hour (AID 1224887). Note: nearly all actives have a fitted effect of over 50% in size. Note: potency is the fitted concentration of half-maximal effect. The method in brief: as §5
Test [14] is described as follows: A CellTox Green Cytotoxicity Assay to monitor cytotoxicity in HEK293 cells - 16 hour (AID 1224888). Note: nearly all actives have a fitted effect of over 35% in size. The method in brief:
as §2

A short description of test [15]: qHTS RealTime-Glo MT Cell Viability Assay in HepG2 cells - 0 hour (AID 1224889). Note: nearly all actives have a fitted effect of over 50% in size. Note: potency is the fitted concentration of half-maximal effect. The essentials: as §4
The nature of test [16]: A CellTox Green Cytotoxicity Assay to monitor cytotoxicity in HEK293 cells - 8 hour (AID 1224884). Note: nearly all actives have a fitted effect of over 35% in size. The method in brief: as §2
Test [17] in a line: A CellTox Green Cytotoxicity Assay to monitor cytotoxicity in HepG2 cells - 24 hour (AID 1224878). Note: nearly all actives have a fitted effect of over 45% in size. The essentials:
as §3

The nature of test [18]: qHTS RealTime-Glo MT Cell Viability Assay in HEK293 cells - 40 hour (AID 1224874). Note: nearly all actives have a fitted effect of over 50% in size. Note: potency is the fitted concentration of half-maximal effect. The settings on record: RealTime-Glo luminescence; max response: hits give low values. The method in brief: as §5
The nature of test [19]: qHTS RealTime-Glo MT Cell Viability Assay in HEK293 cells - 24 hour (AID 1224886). Note: nearly all actives have a fitted effect of over 50% in size. Note: potency is the fitted concentration of half-maximal effect. The essentials:
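Reads taken at 0, 8, 16, 24, 32 and 40 h from the same wells. HEK293 cells (600/well) carried RealTime-Glo reagents from seeding, with compound added after a 5 h settle at 37 C.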
% is set by controls: 0 for no effect and ±100 for the full control effect.

`CN1CCCN=C1COC(=O)C(O)(c1ccccc1)C1CCCCC1` (stereo not drawn): the Potency entry in test [1], in test [2], in test [3], in [4], in test [5] and in [6] was “inactive” throughout. For the same molecule, the Potency entry in test [7], in test [8], in [9], in test [10], in [11] and in test [12] was “inactive” throughout. For the same molecule, the Potency entry in [13], in test [14] and in test [15] was “inactive” each time.
On to `C=COCC(C)C`, for which the Potency result in [1], in test [2], in test [3], in test [4], in [5] and in test [6] was “inactive” in each case. For the same molecule, the Potency entry in [7], in [8], in test [9], in test [10], in test [11] and in test [16] was “inactive” in each case. Further, the Potency entry in [12] and in test [14] was “inactive” each time.
On to `CC(=O)OCCN(CCOC(C)=O)c1ccc(N=Nc2ccc([N+](=O)[O-])cc2C#N)cc1`, for which the Potency result in test [1], in test [2], in test [4], in [5], in test [17] and in test [7] was “inactive” throughout. In addition, the Potency entry in [9], in [10], in [11], in [16], in test [12] and in test [14] was “inactive” in each case. Also, in test [15], the Potency result was “inactive”.
In the case of `CC(C)C(O)(c1ccc(OC(F)(F)F)cc1)c1cncnc1` (stereo not drawn), the Potency entry in test [1], in test [2], in test [3], in test [4], in test [5] and in test [6] was “inactive” throughout. In addition, the Potency result in test [17], in test [7], in test [8], in [9], in [10] and in test [11] was “inactive” throughout. The Potency entry in test [16], in test [12], in test [13], in [14] and in [15] was “inactive” in each case.
With `CC(CCC(=O)O)C(=O)O` (stereo not drawn), the Potency result in test [1], in test [2], in test [3], in [4], in test [5] and in [6] was “inactive” in each case. The Potency entry in [7], in test [8], in test [9], in test [10], in test [11] and in test [16] was “inactive” each time. For the same molecule, the Potency result in [12], in [19], in test [13], in [14] and in test [15] was “inactive” throughout. For the same molecule, in test [18], the max response is 0%.
Consider `CCOC(=O)c1ccccc1C(=C1C=C(Br)C(=O)C(Br)=C1)c1cc(Br)c(O)c(Br)c1`, for which the Potency result in test [1], in test [2], in test [4], in [5], in test [6] and in test [17] was “inactive” each time. The Potency entry in test [7], in test [9], in test [10], in test [11], in [16] and in [12] was “inactive” each time. The Potency result in test [13] and in test [14] was “inactive” each time.
With `O=C(O)c1ccc(OCCCOc2ccc(C(=O)O)cc2)cc1`, the Potency result in test [1], in [2], in test [3], in [4], in [5] and in test [6] was “inactive” throughout. Besides, the Potency entry in test [7], in test [8], in test [9], in test [10], in test [11] and in [16] was “inactive” each time. For the same molecule, the Potency result in [12], in test [19], in test [13], in test [14] and in test [15] was “inactive” throughout. For the same molecule, the max response in test [18] is 1.73%.
In the case of `CC(C)(C)CC(=O)OCC(=O)[C@@]1(O)CC[C@H]2[C@@H]3CCC4=CC(=O)C=C[C@]4(C)[C@H]3[C@@H](O)C[C@@]21C`, the Potency result in [1], in [2], in test [3], in [5], in test [6] and in test [17] was “inactive” each time. The Potency result in test [10], in test [11], in [16], in [12] and in test [14] was “inactive” each time. The Potency in test [18] was 19 µM (active); in test [8], 7.56 µM (active); in test [19], 21.3 µM (active); in test [15] it was 1.34 µM (active).
Turning to `Clc1ccc(Nc2nnc(Cc3ccncc3)c3ccccc23)cc1`, the Potency result in [1], in test [2], in test [3], in test [4], in test [5] and in test [6] was “inactive” each time. Besides, the Potency entry in test [7], in [8], in test [9], in test [10], in test [11] and in test [16] was “inactive” each time. Moreover, the Potency entry in [14] and in test [15] was “inactive” each time. Moreover, the Potency in test [18] was 19 µM (active).
As for `CC1=Nc2ccc3ccccc3c2C1(C)C`, the Potency result in test [1], in [2], in test [3], in test [4], in [6] and in test [8] was “inactive” in each case. Moreover, the Potency entry in [9], in test [10], in test [12], in [14] and in test [15] was “inactive” throughout. Further, in test [18], the max response was -26.2%.
Regarding `O=C1Cc2cc(Cl)ccc2N1`, the Potency result in [1], in test [2], in test [3], in test [4], in test [5] and in test [6] was “inactive” in each case. Further, the Potency result in test [17], in [7], in test [8], in test [9], in test [10] and in test [11] was “inactive” each time. Also, the Potency result in [16], in [12], in [19], in test [14] and in [15] was “inactive” throughout.
Take `COc1ncnc(NS(=O)(=O)c2ccc(N)cc2)c1OC`: the Potency entry in test [1], in test [2], in test [3], in [4], in [6] and in test [9] was “inactive” throughout. In addition, the Potency entry in test [16], in test [12], in [19], in [14] and in [15] was “inactive” each time. Further, the max response in test [18] was -0.242%.
`CC1CC(C)C(=O)C1=O` (stereo not drawn): the Potency result in test [1], in [2], in [4], in [5], in test [6] and in test [17] was “inactive” each time. Also, the Potency entry in [7], in test [8], in test [10], in test [11], in test [16] and in test [12] was “inactive” each time. For the same molecule, the Potency entry in test [13], in test [14] and in [15] was “inactive” each time. Further, the Potency in test [18] and in [19] was 13.8 µM (active) in each case.
With `O=C1Cc2ccccc2N1c1c(Cl)cccc1Cl`, the Potency result in [1], in test [2], in test [3], in test [4], in [5] and in [6] was “inactive” throughout. For the same molecule, the Potency result in test [8], in [9], in [10], in test [12], in [14] and in test [15] was “inactive” in each case. In addition, the Potency was 21.9 µM (active) in [18] and 38.9 µM (active) in test [19].
For `O=C(CCc1ccc(O)cc1)c1c(O)cc(O)cc1O`, the Potency result in [1], in [2], in test [4], in [5], in test [6] and in test [17] was “inactive” in each case. Also, the Potency entry in test [7], in test [9], in [10], in test [11], in test [16] and in [12] was “inactive” throughout. Also, in test [14], the Potency result is “inactive”. The Potency in test [18] was 39.8 µM (active); in test [8], 39.8 µM (active); in test [19] it was 39.8 µM (active); in test [13], 25.1 µM (active).
